High-throughput results as filed in PubChem.
Rows were chosen to be rich in hits. Some 11% of all compounds tested hit in one or more screens of this group.
Vaccinia mCherry: qHTS for Stage-Specific Inhibitors of Vaccinia Orthopoxvirus: mCherry Reporter Primary qHTS. Vaccinia virus mCherry reporter infection, fluorescence. Potency, µM (series often up to 36.5 µM), inactives show at the highest dose activity change, negative = inhibition, most hits filed as inhibitors. AID 720579, 2013. hit rate 0.63% among 310,000; calls by dose curve; tested in A549 cells; note: % is set by controls: 0 for no effect and ±100 for the full control effect; nearly all actives have a fitted effect of over 35% in size
Pf growth 96h: Primary qHTS for delayed death inhibitors of the malarial parasite plastid, 96 hour incubation | AID 504834, 2011 | P. falciparum luciferase reporter growth, 96 h | hit rate 6.9% among 320,000 | Potency, µM (titrated, usually from 28.7 µM), inactives show at the highest dose activity change, negative = inhibition, actives largely listed as inhibitors; note: % is set by controls: 0 for no effect and ±100 for the full control effect
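Cell-based qHTS: luciferase-tagged P. falciparum in erythrocytes (2% hematocrit, 0.05% parasitemia final) incubated with compounds for 96 hours, 37 C, 5% CO2; luciferase detection reagent then added and luminescence measured.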
HCV inhibitor: qHTS Assay for Inhibitors of Hepatitis C Virus (HCV); Huh7.5.1 HCVcc-Cre infection, luciferase reporter, 44 h; Potency, µM (series often up to 41.8 µM), without a hit: at the highest dose activity change, negative = inhibition, usual class: inhibitors; hit rate 3.4% among 340,000; AID 651820, 2012; note: % is set by controls: 0 for no effect and ±100 for the full control effect
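Infectious HCVcc-Cre (~0.5 moi) was added to cells just after compound, with cells seeded 4 h earlier at 1,000 per well. Luciferase activity after 44 h culture reported infection; substrate was incubated 15 min at room temperature before reading.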
VACV Venus inh: qHTS for Stage-Specific Inhibitors of Vaccinia Orthopoxvirus: Venus Reporter Primary qHTS; Vaccinia virus Venus reporter expression, fluorescence; hit rate 0.46% among 330,000; Potency, µM (highest dose often 36.5 µM), inactives show at the top dose activity change, negative = inhibition, actives largely listed as inhibitors; AID 720580, 2013; calls by dose curve; tested in A549 cells; note: % is set by controls: 0 for no effect and ±100 for the full control effect; nearly all actives have a fitted effect of over 30% in size
NS1 inh: qHTS Assay for Inhibitors of Influenza NS1 Protein Function. Potency, µM (series often up to 46.1 µM), for inactives: at the highest dose activity, positive = more growth. AID 2326, 2010. hit rate 0.4% among 270,000; calls by dose curve; note: actives are rising curves; nearly all actives have a fitted effect of over 50% in size
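Compounds were scored for reversing the slow growth caused by influenza A NS1 in S. cerevisiae, measured by optical density at 600 nm. Assay medium contained 2% galactose at pH 6.0; NS1-free yeast of the same strain were the positive control.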
Pf growth 48h: Primary qHTS for delayed death inhibitors of the malarial parasite plastid, 48 hour incubation. P. falciparum luciferase growth in erythrocytes, 48 h. Potency, µM (highest dose often 28.7 µM), without a hit: at the highest dose activity change, negative = inhibition, actives largely listed as inhibitors. hit rate 5.9% among 310,000; note: % is set by controls: 0 for no effect and ±100 for the full control effect
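Read-out is firefly luciferase luminescence from an integrated reporter in P. falciparum, so falling signal marks reduced parasite growth. Infected erythrocytes were at 2% hematocrit and 0.1% parasitemia (final) in Albumax-supplemented RPMI 1640.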
Starred values were filed as active, the others as inactive; [ ] = another dose, or the depositor's remark. Unless noted, calls come from the whole dose curve; as a rule, active = well fitted inhibition curve with a large enough effect; inconclusive = small, poorly fitted or top-dose-only effect, or another doubt; inactive = no such curve, though single readings can be large or run the other way. Potency is the fitted concentration of half-maximal effect.

For CCOc1ccc(OCC(O)CN2CCN(S(=O)(=O)c3cccc(C(F)(F)F)c3)CC2)cc1 (configuration not stated) the results were Vaccinia mCherry inactive, Pf growth 96h -28.8%, HCV inhibitor inconclusive, VACV Venus inh -18.4%, NS1 inh -0.3% and Pf growth 48h -78.7%[0.00184 µM].
For Cc1nn(CCc2nc(-c3ccco3)cs2)c2[nH]c(=O)cc(C(F)(F)F)c12 the results were Vaccinia mCherry -12.7%, Pf growth 96h 9.28µM*, HCV inhibitor -11.0%, VACV Venus inh -1.9% and NS1 inh -76.2%.
COC(=O)CCN(C1CCCCC1)S(=O)(=O)c1ccc(S(=O)(=O)NC2CCCCC2)cc1 was read as HCV inhibitor -7.8%, NS1 inh -5.8% and Pf growth 48h inconclusive.
Cc1ccc(S(=O)(=O)N2CCN(C(=O)/C=C/c3ccccc3)CC2)cc1C was read as Vaccinia mCherry inconclusive, Pf growth 96h 13.1µM*, HCV inhibitor inconclusive, VACV Venus inh -26.8% and Pf growth 48h 4.15µM*.
`Brc1ccc2ncnc(NCc3ccccc3)c2c1` gave Pf growth 96h 129.6%, HCV inhibitor 10µM*, VACV Venus inh inconclusive, NS1 inh -142.6% and Pf growth 48h inconclusive.
For COc1ccc(CCN(Cc2ccccn2)C(=S)Nc2ccccc2F)cc1OC the results were Vaccinia mCherry -5.1%, Pf growth 96h 56.0%, HCV inhibitor 22.1%, VACV Venus inh 2.7% and Pf growth 48h -23.7%.
For COC(=O)C1=C(N)N(c2ccc(F)cc2)C2=C(C(=O)CCC2)C1c1ccc2c(c1)OCO2 (configuration not stated) the results were Pf growth 96h 65.3%, HCV inhibitor 11.4%, VACV Venus inh 2.8%, NS1 inh -4.6% and Pf growth 48h 10.4µM*.
`Nc1c2c(nc3ccccc13)CCCC2=O` gave Vaccinia mCherry -0.3%, Pf growth 96h -10.6%, HCV inhibitor 3.4%, VACV Venus inh -0.4%, NS1 inh 5.7% and Pf growth 48h -3.5%.
Screening COc1ccc(Cn2nnnc2C(c2ccc(F)cc2)N2CCN(C3CCCC3)CC2)cc1 (configuration not stated) returned Pf growth 96h 0.0%, HCV inhibitor inconclusive, VACV Venus inh inconclusive, NS1 inh -5.4% and Pf growth 48h inconclusive.
Screening COc1ccc(CC(=O)Nc2cc(S(=O)(=O)N3CCOCC3)ccc2N2CCCC2)cc1OC returned Vaccinia mCherry -13.1%, HCV inhibitor 8.3% and VACV Venus inh -9.6%.
Screening Cc1cccc(NS(=O)(=O)c2ccc(C3CCCCC3)cc2)n1 returned HCV inhibitor 10.8%, NS1 inh -97.1% and Pf growth 48h 9.28µM*.
For Cc1cc(C(=O)NCCC2=CCCCC2)no1 the results were Vaccinia mCherry -8.3%, Pf growth 96h 20.3%, HCV inhibitor 36.2%, VACV Venus inh -6.0%, NS1 inh -14.8% and Pf growth 48h 19.6%.
COC1C=CO[C@@]2(C)Oc3c(C)c(O)c4c(O)c(c5c(nc6cc(C)ccn65)c4c3C2=O)NC(=O)/C(C)=C\C=CC(C)C(O)[C@@H](C)C(O)C(C)[C@@H](OC(C)=O)C1C (some centres not stated) was read as Pf growth 96h 4.78µM* and Pf growth 48h 6.75µM*.
For CCn1c(=O)cc(OCC(=O)Nc2nc(C)cs2)c2ccccc21 the results were Vaccinia mCherry -13.9%, Pf growth 96h 2.08µM*, HCV inhibitor -10.4%, VACV Venus inh -14.2%, NS1 inh inconclusive and Pf growth 48h 6.1%.
Screening CCN(CC)CCCNc1nc2ccccc2c2[nH]c3ccc(OC)cc3c12 returned Vaccinia mCherry inconclusive, HCV inhibitor inconclusive and VACV Venus inh 10µM*.
For CCC(C)(C)NC(=O)C(c1ccncc1)N(Cc1ccc(C)cc1)C(=O)c1csnn1 (configuration not stated) the results were Pf growth 96h 4.65µM*, HCV inhibitor inconclusive, NS1 inh 4.3% and Pf growth 48h -29.8%.
Cc1onc(-c2ccccc2Cl)c1C(=O)NC(C)c1ccccc1 (configuration not stated) was read as Pf growth 96h 13.1µM*, HCV inhibitor 8.3%, NS1 inh inconclusive and Pf growth 48h -20.8%.
For CC(=O)Nc1ccc(Nc2nc(C)c([N+](=O)[O-])c(Nc3ccccc3)n2)cc1 the results were Vaccinia mCherry -21.2%, Pf growth 96h inconclusive, HCV inhibitor inconclusive, VACV Venus inh inconclusive, NS1 inh 12.4% and Pf growth 48h inconclusive.
Screening COc1ccccc1CCNC(=O)C(=O)NCC1CCCN1S(=O)(=O)c1ccccc1 (configuration not stated) returned Vaccinia mCherry inconclusive, Pf growth 96h 14.7µM*, HCV inhibitor inconclusive, VACV Venus inh -23.2% and Pf growth 48h inconclusive.
Screening CNCC(O)CN(c1ccccc1)c1ccccc1 (configuration not stated) returned Vaccinia mCherry -21.9%, Pf growth 96h 57.2%, HCV inhibitor 18.1%, VACV Venus inh -9.0%, NS1 inh 0.0% and Pf growth 48h inconclusive.
NC(N)=NCC(O)CN(c1ccccc1)c1ccccc1 (configuration not stated) was read as Vaccinia mCherry -23.3%, Pf growth 96h 1.47µM*, HCV inhibitor 6.4%, VACV Venus inh -16.9%, NS1 inh -3.3% and Pf growth 48h 1.17µM*.
`CC(C)c1ccc(N(CC(=O)N/N=C/c2ccc(OC3CSC3)cc2)S(=O)(=O)c2ccccc2)cc1` gave Vaccinia mCherry -6.2%, Pf growth 96h 176.5%, HCV inhibitor 0.7%, VACV Venus inh -2.2%, NS1 inh 9.8% and Pf growth 48h inconclusive.
`COc1ccc(OCCC(=O)NCC23CC4CC(CC(C4)C2)C3)cc1` gave Vaccinia mCherry -11.3%, Pf growth 96h 6.1%[5.75 µM], HCV inhibitor 5.4%, VACV Venus inh -3.7%, NS1 inh -10.1% and Pf growth 48h inconclusive.
`COC(=O)c1cn(NC(=O)C2CCC(C(C)(C)C)CC2)c(=O)c2ccccc12` (configuration not stated) gave Pf growth 96h 4.15µM*, HCV inhibitor 12.3%, NS1 inh 10.8% and Pf growth 48h 15.7%.
For OCCNc1nc(-c2ccccc2)nc2ccccc12 the results were Vaccinia mCherry inactive, Pf growth 96h -14.6%, HCV inhibitor 7.94µM*, VACV Venus inh -12.0% and Pf growth 48h 9.4%.
c1ccc(CCNc2ncnc3ccccc23)cc1 was read as Pf growth 96h -5.5%, HCV inhibitor 1.12µM*, NS1 inh -8.8% and Pf growth 48h 278.2%.
For COc1ccc(S(=O)(=O)NCCc2sc(-c3cccc(C)c3)nc2C)cc1 the results were Vaccinia mCherry -0.9% and VACV Venus inh -0.4%.
